# Values joined by “and” are separate entries in the source; they are usually repeats but may differ in a detail not shown here. Equal entries are not always repeated. Records with an inconclusive call do not appear. Entries that show only a call come without a potency. Active and inactive are the calls of the source. Unless noted, calls follow the shape of the full dose curve.
# Key:
# [1] = molecular target: Gonadotropin-releasing hormone receptor (Homo sapiens) (UniProt P30968); experiment: Human gonadotropin-releasing hormone receptor (GnRHR) small molecule agonists, calcium flux assay in GnRHR-HEK293 cells (AID 1920063); also: nearly all actives have a fitted effect of over 35% in size
# Gonadotropin-releasing hormone receptor (Homo sapiens), sequence (P30968 whole entry, looked up): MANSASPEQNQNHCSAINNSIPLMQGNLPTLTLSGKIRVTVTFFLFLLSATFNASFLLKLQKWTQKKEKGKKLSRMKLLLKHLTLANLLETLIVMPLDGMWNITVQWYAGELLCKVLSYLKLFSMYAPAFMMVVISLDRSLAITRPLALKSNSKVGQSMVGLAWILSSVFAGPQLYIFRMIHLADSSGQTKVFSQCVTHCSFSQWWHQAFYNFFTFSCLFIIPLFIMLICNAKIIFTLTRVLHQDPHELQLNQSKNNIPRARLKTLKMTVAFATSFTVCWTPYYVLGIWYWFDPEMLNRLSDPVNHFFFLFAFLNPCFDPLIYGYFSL
# Summary of the method: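 We seeded human GnRHR-expressing HEK293 cells for 18 hours, loaded them with calcium dye for an hour at 37 C, added test compounds, and recorded fluorescence intensity kinetically for three minutes.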
# [2] = molecular target: KiSS-1 receptor (Homo sapiens) (UniProt Q969F8); experiment: Human kisspeptin (KISS1R) small molecule agonists, calcium flux assay in KISS1R-HEK293 cells (AID 1920064; active = well fitted activation curve with a large enough effect in the repeat runs)
# KiSS-1 receptor (Homo sapiens), sequence (Q969F8 whole entry, looked up): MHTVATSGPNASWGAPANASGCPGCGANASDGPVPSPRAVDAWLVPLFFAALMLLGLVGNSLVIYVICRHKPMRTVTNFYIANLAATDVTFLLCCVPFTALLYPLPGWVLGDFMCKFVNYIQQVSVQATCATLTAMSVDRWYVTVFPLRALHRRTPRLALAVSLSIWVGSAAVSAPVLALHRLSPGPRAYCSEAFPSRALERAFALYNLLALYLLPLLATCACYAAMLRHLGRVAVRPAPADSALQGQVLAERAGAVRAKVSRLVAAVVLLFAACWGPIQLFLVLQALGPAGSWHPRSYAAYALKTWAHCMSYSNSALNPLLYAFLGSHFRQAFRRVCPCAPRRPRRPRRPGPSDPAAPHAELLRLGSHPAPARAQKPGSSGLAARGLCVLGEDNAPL
# Summary of the method: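 Kinetic calcium assay, 1 s sampling over 3 min at Ex/Em 480/540, in HEK293 cells engineered with human KISS1R; compounds delivered in DMSO after 1 h dye loading.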
# [3] = G protein-coupled receptor (GPCR) small molecule agonists, calcium flux assay: HEK293 wild type cell line counter screen (AID 1920065)
# Summary of the method: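 Calcium-sensitive dye, loaded 1 h at 37 C into cells cultured 18 h, reports compound-evoked calcium release as fluorescence (Ex/Em 480/540), measured over 3 min. Agonist mode; 15-point titrations, triplicate.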
# [4] = p53 small molecule agonists, cell-based qHTS assay with human liver microsomes (AID 1963577)
# Summary of the method: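 Fluorescence of the beta-lactamase reporter in p53RE-bla cells, detected with LiveBLAzer substrate (2 h, room temperature, dark), served as the read-out after 16 h compound exposure at 37 C with human liver microsomes and NADPH, each 0.5 mg/mL final.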
# [5] = p53 small molecule agonists, cell-based qHTS assay with rat liver microsomes: qHTS cell viability counter screen (AID 1963580); also: nearly all actives have a fitted effect of over 45% in size; also: potency is read from the fitted curve at half-maximal effect
# Summary of the method: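 In HCT-116 cells carrying a p53 response element-bla reporter, compounds were metabolically activated in situ by rat liver microsomes with NADPH over 16 h. Cell ATP content then served as the cytotoxicity measure.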
# [6] = p53 small molecule agonists, cell-based qHTS assay: qHTS cell viability counter screen (AID 1963581); also: nearly all actives have a fitted effect of over 45% in size; also: potency is read from the fitted curve at half-maximal effect
# Summary of the method: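 Following 5 h attachment, HCT-116 p53RE-bla cells took up compound for 16 h at 37 C; the reporter was read with B/G FRET substrate (2 h RT), and viability then via CellTiter-Glo ATP luminescence.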
# [7] = p53 small molecule agonists, cell-based qHTS assay (AID 1963582; active = well fitted activation curve with a large enough effect in the signal ratio in the repeat runs, not every such curve was filed as active; the % refers to the signal ratio)
# Summary of the method: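 In this cell-based concentration-response screen, a p53 response element drives beta-lactamase; cells received DMSO-borne compounds after 5 h culture and were incubated a further 16 h before FRET substrate development.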
# [8] = molecular target: Muscarinic acetylcholine receptor M1 (Homo sapiens) (UniProt P11229); experiment: Cholinergic receptor muscarinic 1 (CHRM1) small molecule antagonists, cell-based qHTS assay (AID 1963588); also: nearly all actives have a fitted effect of over 40% in size; also: potency is read from the fitted curve at half-maximal effect
# Muscarinic acetylcholine receptor M1 (Homo sapiens), sequence (P11229 whole entry, looked up): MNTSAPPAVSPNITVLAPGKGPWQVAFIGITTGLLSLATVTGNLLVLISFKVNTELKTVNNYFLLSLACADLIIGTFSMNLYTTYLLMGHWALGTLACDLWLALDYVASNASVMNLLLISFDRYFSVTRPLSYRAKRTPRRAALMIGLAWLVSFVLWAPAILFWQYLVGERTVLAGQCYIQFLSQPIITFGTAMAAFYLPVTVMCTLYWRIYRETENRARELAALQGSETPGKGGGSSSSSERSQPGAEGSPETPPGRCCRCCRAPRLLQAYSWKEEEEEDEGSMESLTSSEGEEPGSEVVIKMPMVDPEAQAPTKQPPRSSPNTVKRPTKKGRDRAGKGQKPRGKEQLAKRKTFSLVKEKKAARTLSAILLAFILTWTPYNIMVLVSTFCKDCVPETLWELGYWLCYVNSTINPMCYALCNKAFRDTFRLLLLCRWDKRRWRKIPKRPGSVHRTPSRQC
# Summary of the method: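 CHRM1-CHO calcium-flux assay, antagonist mode. Cells were seeded 18 h, dye-loaded 1 h at 37 C and given compound for 5 min at RT, then acetylcholine was added at 50nM. FDSS fluorescence was read 3 min; 15 concentrations, three runs.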
# [9] = molecular target: Muscarinic acetylcholine receptor M1 (Homo sapiens) (UniProt P11229); experiment: Cholinergic receptor muscarinic 1 (CHRM1) small molecule agonists, cell-based qHTS assay (AID 1963589); also: nearly all actives have a fitted effect of over 35% in size
# Summary of the method: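 Measures agonist-induced intracellular calcium rise. Stable human CHRM1 CHO line, 1 h dye load at 37 C, compounds from DMSO, kinetic fluorescence read.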
# [10] = molecular target: Beta-2 adrenergic receptor (Homo sapiens) (UniProt P07550); experiment: Adrenergic beta2 receptor (ADRB2) small molecule antagonists, cell-based qHTS assay (AID 1963592); also: nearly all actives have a fitted effect of over 50% in size; also: potency is read from the fitted curve at half-maximal effect
# Beta-2 adrenergic receptor (Homo sapiens), sequence (P07550 whole entry, looked up): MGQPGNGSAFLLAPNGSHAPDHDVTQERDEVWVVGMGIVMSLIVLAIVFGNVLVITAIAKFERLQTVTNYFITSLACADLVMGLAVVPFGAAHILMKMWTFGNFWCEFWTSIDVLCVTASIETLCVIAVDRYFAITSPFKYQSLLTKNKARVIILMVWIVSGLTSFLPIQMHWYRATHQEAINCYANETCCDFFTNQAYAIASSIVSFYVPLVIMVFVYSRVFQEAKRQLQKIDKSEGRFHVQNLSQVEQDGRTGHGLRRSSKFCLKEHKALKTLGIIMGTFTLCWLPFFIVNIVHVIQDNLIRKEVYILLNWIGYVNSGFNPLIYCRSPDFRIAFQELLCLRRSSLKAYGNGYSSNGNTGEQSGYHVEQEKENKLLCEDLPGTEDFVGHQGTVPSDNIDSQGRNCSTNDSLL
# Summary of the method: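 Cells (CHO, stable ADRB2 overexpression) incubated 18-20hr at 37C; compounds added from DMSO; agonist mix (1nM isoproterenol, 100uM IBMX, 25uM Ro-20-1724) added; 0.5hr RT; d2-cAMP and anti-cAMP-cryptate added; 1hr RT; 665/615 nm read.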
# [11] = molecular target: Beta-2 adrenergic receptor (Homo sapiens) (UniProt P07550); experiment: Adrenergic beta2 receptor (ADRB2) small molecule agonists, cell-based qHTS assay (AID 1963593);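 also: CHO cells stably overexpressing human ADRB2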
# Summary of the method: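 CHO cells stably over-expressing ADRB2 were plated overnight at 37C, then dosed with compounds plus a stimulation mix containing 100uM IBMX and 25uM Ro-20-1724 for 0.5hr at room temperature. cAMP was measured by HTRF competition, 1hr.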
# [12] = molecular target: D(2) dopamine receptor (Homo sapiens) (UniProt P14416); experiment: Dopamine D2 receptor (DRD2) small molecule agonists, cell-based qHTS assay (AID 1963594); also: nearly all actives have a fitted effect of over 35% in size; also: potency is read from the fitted curve at half-maximal effect
# D(2) dopamine receptor (Homo sapiens), sequence (P14416 whole entry, looked up): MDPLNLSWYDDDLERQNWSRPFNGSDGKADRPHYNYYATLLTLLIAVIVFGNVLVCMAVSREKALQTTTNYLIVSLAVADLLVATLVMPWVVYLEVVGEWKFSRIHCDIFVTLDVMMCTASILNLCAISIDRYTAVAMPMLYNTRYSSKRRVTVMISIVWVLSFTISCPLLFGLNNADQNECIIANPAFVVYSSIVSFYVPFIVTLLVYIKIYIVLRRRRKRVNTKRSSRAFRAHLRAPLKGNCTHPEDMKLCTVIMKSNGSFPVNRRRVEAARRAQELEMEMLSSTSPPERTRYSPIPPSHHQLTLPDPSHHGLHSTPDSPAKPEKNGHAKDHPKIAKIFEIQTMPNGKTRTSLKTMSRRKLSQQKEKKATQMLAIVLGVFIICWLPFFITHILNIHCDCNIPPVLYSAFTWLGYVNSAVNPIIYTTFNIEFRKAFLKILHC
# Summary of the method: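 HEK293 cells stably expressing DRD2 were cultured 24 h at 37 C, then given Ro20-1724 (0.1 mM final) and compounds for 10 min at room temperature. NKH477 (200nM) was then added for 30 min. cAMP was read by HTRF.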
# [13] = molecular target: D(2) dopamine receptor (Homo sapiens) (UniProt P14416); experiment: Dopamine D2 receptor (DRD2) small molecule antagonists, cell-based qHTS assay (AID 1963595; active = well fitted inhibition curve with a large enough effect in the signal ratio in the repeat runs, with a control signal flat; the % refers to the signal ratio; also: potency is read from the fitted curve at half-maximal effect)
# Summary of the method: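 Stable D2 receptor HEK293 line, 24 h after seeding. Compound preincubated 10 min, then quinpirole (12 nM) with forskolin analogue NKH477 (200 nM), 30 min, room temperature. Detection by time-resolved FRET of cAMP.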
# [14] = cAMP Responsive Elements (CRE) small molecule agonists, cell-based qHTS assay (AID 1963590)
# Summary of the method: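 A CRE-responsive beta-lactamase reporter in HEK 293T cells was used. Treatment ran 3 h at 37 C; detection used LiveBLAzer B/G FRET substrate for 2 h at room temperature.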
# [15] = cAMP Responsive Elements (CRE) small molecule antagonists, cell-based qHTS assay (AID 1963591; active = well fitted inhibition curve with a large enough effect in the signal ratio in the repeat runs, not every such curve was filed as active; the % refers to the signal ratio; also: potency is read from the fitted curve at half-maximal effect)
# Summary of the method: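 HEK293T cells carrying a CRE-driven beta-lactamase reporter receive compound and NKH477 (0.25 uM final) for 3 h. Fluorescence from LiveBLAzer B/G FRET substrate is read after 2 h at room temperature.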
# [16] = p53 small molecule agonists, cell-based qHTS assay with human liver microsomes: qHTS cell viability counter screen (AID 1963579); also: nearly all actives have a fitted effect of over 45% in size; also: potency is read from the fitted curve at half-maximal effect
# Summary of the method: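 Cytotoxicity counter screen: p53RE-bla, 4,000 cells/well; 5 h settle, 37 C/5% CO2; cpd + HLM 0.5 mg/mL + NADPH 0.5 mg/mL (final); 16 h, 37 C; CellTiter-Glo, 30 min RT, luminescence.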
# [17] = molecular target: 5-hydroxytryptamine receptor 2A (Homo sapiens) (UniProt P28223); experiment: 5-hydroxytryptamine receptor 2A (HTR2A) small molecule agonists, cell-based qHTS assay (AID 1963587); also: nearly all actives have a fitted effect of over 30% in size
# 5-hydroxytryptamine receptor 2A (Homo sapiens), sequence (P28223 whole entry, looked up): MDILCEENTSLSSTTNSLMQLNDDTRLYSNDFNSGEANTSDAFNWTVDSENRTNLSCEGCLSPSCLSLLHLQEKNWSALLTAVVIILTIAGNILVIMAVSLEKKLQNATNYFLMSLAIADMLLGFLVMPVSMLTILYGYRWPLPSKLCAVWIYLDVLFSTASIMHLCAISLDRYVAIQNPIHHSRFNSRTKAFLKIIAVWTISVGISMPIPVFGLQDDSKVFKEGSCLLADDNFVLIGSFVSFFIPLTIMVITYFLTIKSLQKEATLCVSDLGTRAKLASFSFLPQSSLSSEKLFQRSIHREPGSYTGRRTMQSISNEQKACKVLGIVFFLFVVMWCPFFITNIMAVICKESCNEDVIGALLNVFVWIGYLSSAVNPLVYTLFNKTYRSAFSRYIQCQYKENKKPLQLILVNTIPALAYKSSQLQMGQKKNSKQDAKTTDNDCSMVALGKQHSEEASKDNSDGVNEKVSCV
# Summary of the method: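 HTR2A-CHO cells, plated 18 h at 37 C/5% CO2, dye-loaded 1 h at 37 C; compounds in DMSO added by pin tool (agonist mode). Intracellular calcium flux read as kinetic fluorescence on FDSS over 2 min at 1 s intervals.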
# [18] = p53 small molecule agonists, cell-based qHTS assay with rat liver microsomes (AID 1963578)
# Summary of the method: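 Cells carrying a p53 response element–beta-lactamase reporter were plated and rested 5 h, then dosed with compound in DMSO plus rat liver microsomes and NADPH, each at 0.5 mg/mL final. After 16 h at 37 C, LiveBLAzer substrate was added for 2 h.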
# [19] = molecular target: 5-hydroxytryptamine receptor 2A (Homo sapiens) (UniProt P28223); experiment: 5-hydroxytryptamine receptor 2A (HTR2A) small molecule antagonists, cell-based qHTS assay (AID 1963586); also: nearly all actives have a fitted effect of over 45% in size
# Summary of the method: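 Antagonist-mode intracellular calcium assay: DOI (4 nM) added after 5 min compound pre-incubation at room temperature to dye-loaded HTR2A-CHO cells. Fluorescence followed for 3 min, sampled every second.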
Structure (SMILES),Potency [1],Potency [2],Potency [3],Potency [4],Potency [5],Potency [6],Potency [7],Potency [8],Potency [9],Potency [10],Potency [11],Potency [12],Potency [13],Potency [14],Potency [15],Potency [16],Potency [17],Potency [18],Potency [19]
Oc1ccc(Cc2ccccc2)cc1,inactive,inactive,inactive,inactive,inactive,inactive,inactive,inactive,inactive,inactive,inactive,inactive,inactive,–,–,–,–,–,–
COc1cc(Cc2cnc(N)nc2N)cc(OC)c1OC,inactive,inactive,inactive,–,–,inactive,inactive,inactive,inactive,inactive,inactive,inactive,inactive,inactive,inactive,–,–,–,–
Cc1cc2c(cc1C(F)(F)F)N(C(=O)Nc1ccc(Oc3cccnc3C)nc1)CC2,inactive,inactive,inactive,inactive,inactive,inactive,–,inactive,inactive,27.7 µM (active),–,inactive,6.2 µM (active),–,–,inactive,inactive,–,–
C[C@H]1O[C@@H](O[C@H]2[C@@H](O)C[C@H](O[C@H]3[C@@H](O)C[C@H](O[C@H]4CC[C@@]5(C)[C@H](CC[C@@H]6[C@@H]5C[C@@H](O)[C@]5(C)[C@@H](C7=CC(=O)OC7)CC[C@]65O)C4)O[C@@H]3C)O[C@@H]2C)C[C@H](O)[C@@H]1O,inactive,inactive,inactive,–,205 nM (active) and 90.3 nM (active),102 nM (active) and 90.3 nM (active),–,–,–,inactive,inactive,inactive,inactive,–,–,0.0903 µM (active),–,–,–
C=C[Si](OC(C)=O)(OC(C)=O)OC(C)=O,inactive,inactive,inactive,–,–,inactive,inactive,inactive,inactive,inactive,inactive,inactive,–,inactive,inactive,–,inactive,inactive,inactive
CCCCCCCCCO,inactive,inactive,inactive,–,–,inactive,inactive,inactive,inactive,inactive,inactive,43.3 µM (active),inactive,inactive,inactive,–,inactive,–,inactive
CN1[C@@H]2CC(OC(=O)[C@H](CO)c3ccccc3)C[C@H]1[C@@H]1O[C@@H]12 (stereo partly drawn),inactive,inactive,inactive,–,–,inactive,inactive,inactive,inactive,inactive,inactive,inactive,inactive,inactive,inactive,–,inactive,–,inactive
C=CCOC(=O)COCCC(C)C,inactive,inactive,inactive,–,inactive,inactive,–,inactive,inactive,inactive,–,inactive,inactive,inactive,inactive,inactive,inactive,–,–
CC(C)Cc1ccc(CC(=O)O)cc1,inactive,inactive,inactive,–,inactive,inactive,inactive,inactive,inactive,inactive,inactive,inactive,inactive,inactive,–,inactive,inactive,inactive,inactive
C#C[C@]1(O)CC[C@H]2[C@@H]3[C@H](C)CC4=C(CCC(=O)C4)[C@H]3CC[C@@]21C,inactive,inactive,inactive,–,–,inactive,inactive,–,–,23.7 µM (active),–,–,inactive,–,–,inactive,–,inactive,–
C=O,inactive,inactive,inactive,–,–,inactive,–,inactive,inactive,inactive,–,inactive,–,inactive,inactive,inactive,inactive,–,inactive
CC(COc1ccc(C(C)(C)C)cc1)OS(=O)OCCCl (stereo not drawn),inactive,inactive,inactive,–,inactive,–,inactive,inactive,inactive,–,–,inactive,inactive,inactive,43.5 µM (active),inactive,inactive,inactive,inactive
CS(=O)(=O)c1ccc([C@@H](O)[C@@H](CF)NC(=O)C(Cl)Cl)cc1,inactive,inactive,inactive,–,–,inactive,inactive,inactive,inactive,–,inactive,inactive,inactive,inactive,inactive,–,inactive,–,inactive
c1cnc(N2CCN(Cc3ccc4c(c3)OCO4)CC2)nc1,inactive,inactive,inactive,–,inactive,inactive,inactive,inactive,inactive,inactive,–,–,inactive,inactive,inactive,–,inactive,–,inactive
c1ccc(-c2ccccc2-c2ccccc2)cc1,inactive,inactive,inactive,inactive,–,–,inactive,inactive,inactive,inactive,inactive,inactive,inactive,–,inactive,–,inactive,–,inactive
COc1ccc(CCN(C)CCCC(C#N)(c2ccc(OC)c(OC)c2)C(C)C)cc1OC (stereo not drawn),inactive,inactive,inactive,–,inactive,inactive,–,–,–,inactive,–,inactive,inactive,–,–,inactive,–,–,–
CCC(C)(C)c1ccc(CC(C)CN2C[C@@H](C)O[C@@H](C)C2)cc1 (stereo partly drawn),inactive,inactive,inactive,–,inactive,inactive,inactive,3.65 µM (active),inactive,inactive,–,inactive,inactive,inactive,inactive,–,inactive,inactive,inactive
Cc1nc(-c2ccccn2)ncc1C(=O)Nn1cc(C)c2cc(F)ccc21,inactive,inactive,inactive,–,inactive,inactive,–,inactive,inactive,inactive,inactive,–,inactive,inactive,inactive,–,inactive,–,–
COc1cc(S(=O)(=O)Nc2ccccc2)c(OC)cc1N,inactive,inactive,inactive,–,inactive,inactive,–,–,inactive,inactive,–,–,inactive,inactive,–,–,inactive,–,inactive
